From PubChem
HCV NS3h FP – blocks HCV NS3 helicase binding to DNA. NS3h Cy5-dT15 DNA binding, fluorescence polarization. inhibition, % at 100 µM. actives 1.6% (n = 16,000). AID 687043;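 active = inhibition above the average over every tested compound plus 3 SD, cut at about 40% in these data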
Cy5 interf NS3h – Cy5 fluorescence interference, HCV helicase counter-screen | Cy5-dT15 DNA with NS3h; actives lie on both sides; signal over control mean, under 1 quenches | fluorescence interference ratio at 100 µM | actives 6% (n = 16,000) | AID 720488;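 active = compound fluorescence over control fluorescence at most 0.8, a quencher, or at least a set upper limit, an enhancer; inactive = ratio between 0.8 and the set upper limit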
HCV NS3h conf – confirmation of hepatitis C virus NS3 helicase inhibitors; NS3h binding to Cy5-dT15 DNA, fluorescence polarization; shares compounds with HCV NS3h FP; actives 20% (n = 240); AID 720485; inhibition, % at 100 µM;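 active = percent inhibition of 50% or more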
SSB FP counter – E. coli SSB-DNA binding inhibition, NS3h counter-screen | actives 40% (n = 240) | inhibition, % at 100 µM | shares compounds with HCV NS3h FP | E. coli SSB binding Cy5-dT15, fluorescence polarization;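 active = inhibition of at least 50%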;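 also: displacers lower Cy5 polarization so higher inhibition means more SSB displaced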
Target sequence (P0AGE0 whole entry, looked up): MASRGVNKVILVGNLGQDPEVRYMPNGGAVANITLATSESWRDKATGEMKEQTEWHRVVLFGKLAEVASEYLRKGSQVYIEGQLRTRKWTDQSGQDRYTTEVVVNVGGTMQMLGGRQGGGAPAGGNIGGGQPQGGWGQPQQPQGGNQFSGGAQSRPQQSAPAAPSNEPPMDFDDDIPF
Cy5 SSB fluor CB – enhances or quenches Cy5-DNA fluorescence with E. coli SSB. shares compounds with HCV NS3h FP. Cy5-dT15/E. coli SSB fluorescence interference; actives lie on both sides. fluorescence interference ratio at 100 µM. actives 8% (n = 240). AID 720487;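 active = fluorescence interference ratio at or above 1.2, signal boosting, or at or below 0.8, signal quenching; inactive = ratio between 0.8 and 1.2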;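 also: ratio of compound well signal to mean negative control signal so 1 means no effect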
Cy5 interf conf – confirmation counter-screen for HCV NS3 helicase inhibitors: fluorescence interference; Cy5-dT15 DNA/NS3h fluorescence interference counterscreen; shares compounds with HCV NS3h FP; actives 44% (n = 240); fluorescence interference ratio at 100 µM, hits read low;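 active = fluorescence interference ratio at or below 0.8 quencher or at or above a set limitenhancer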;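 also: ratio of compound fluorescence to mean of negative controls so 1 means no interference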
* marks the source's active call; other numbers are inactive results; · = not tested or not shown. A selection: hits, their analogues and other compounds. The true share with any hit is near 7.6%.

SMILES | HCV NS3h FP | Cy5 interf NS3h | HCV NS3h conf | SSB FP counter | Cy5 SSB fluor CB | Cy5 interf conf
O=C1OC(c2ccccc2)=N/C1=C(\Sc1nc2ccccc2o1)c1ccccc1 | 3 | 1.1 | · | · | · | ·
O=C1ON=C(c2ccccc2)/C1=C\c1ccc(OCc2ccccc2)cc1 | 40 | 1 | 3 | 9 | 0.96 | 0.75*
CC(C)NC(=O)C1CC(=O)N(c2ccc(Br)cc2)C1 (stereo not given) | 3 | 1.1 | · | · | · | ·
CN1C(=O)NC(=O)/C(=C\c2ccc(Cl)cc2Cl)C1=O | 74* | 0.94 | 12 | 9 | 1 | 1
O=C(NC(=S)Nc1ccc([N+](=O)[O-])cc1Cl)c1ccco1 | 2 | 0.93 | · | · | · | ·
Cc1ccc2c(c1)C1C=CCC1C(C(=O)O)N2 (stereo not given) | 94* | 1.2* | 75* | 106* | 1.4* | 0.92
CCOC(=O)c1cc(-c2ccccc2)oc1CN1CCOCC1 | 2 | 1 | · | · | · | ·
CCN(CC)c1ccc(N=Cc2c(O)[nH]c(=S)[nH]c2=O)cc1 | 94* | 0.73* | 54* | 70* | 0.91 | 0.79*
COc1ccc(C2Nc3ccccc3C(=O)N2Cc2ccco2)cc1Cn1cc([N+](=O)[O-])cn1 (stereo not given) | -1 | 0.94 | · | · | · | ·
COc1ccc(NC(=O)/C(C#N)=C\c2ccc(-c3ccc(C(=O)O)c(Cl)c3)o2)cc1 | 59* | 1.1 | 7 | 16 | 0.88 | 0.75*
C=CCNC(=O)c1ccc(N2C(=O)c3ccccc3C2=O)cc1 | 10 | 1.1 | · | · | · | ·
CCOc1ccc(NC(=O)CN(c2cc(C)cc(C)c2)S(=O)(=O)c2ccccc2)cc1 | 16 | 1 | · | · | · | ·
CCOc1ccc(N2C(=O)NC(=O)/C(=C\c3ccc(OCc4cccc(C(=O)O)c4)cc3)C2=O)cc1 | 28 | 1.1 | · | · | · | ·
COc1ccc2occ(C(=O)c3ccccc3Cl)c(=O)c2c1 | 57* | 1 | 26 | 8 | 0.99 | 0.88
O=C1NC(=Nc2ccc(Br)cc2)S/C1=C\c1ccc(O)cc1 | -4 | 1 | · | · | · | ·
O=C1/C(=C/c2ccc(Br)o2)SC(=S)N1c1cccc(C(F)(F)F)c1 | 3 | 0.86 | · | · | · | ·
Cc1ccccc1/C=C1\SC(=S)N(C(C(=O)O)C(C)C)C1=O (stereo not given) | 8 | 1 | · | · | · | ·
CC1=C(C(=O)OC2CCCC2)C(c2coc3ccc(C)cc3c2=O)C2=C(CC(C)(C)CC2=O)N1 (stereo not given) | -2 | 1.1 | · | · | · | ·
O=C1NC(=O)N(c2ccc(Cl)cc2)C(=O)/C1=C/c1ccc(I)o1 | 56* | 1.3* | 26 | 78* | 1.1 | 0.82
Cc1ccc2nc(-c3ccc([N+](=O)[O-])cc3)cn2c1 | 5 | 0.98 | · | · | · | ·
CC(=O)Nc1ccc(N2C(=O)/C(=C/c3ccc([N+](=O)[O-])cc3)C=C2c2ccccc2)cc1 | 37 | 1.4* | 12 | 36 | 1.1 | 0.99
CCOC(=O)c1ccc(NC(=O)c2cc(Cl)c(OC)c(Cl)c2)cc1 | 10 | 0.97 | · | · | · | ·
O=C1NC(=S)S/C1=C/c1ccc(-c2cccc(C(=O)O)c2)o1 | 67* | 0.98 | 62* | 99* | 0.81 | 0.79*
COc1ccc(S(=O)(=O)N(CCc2ccccc2)CC(=O)Nc2ccc3c(c2)OCO3)cc1 | -2 | 1 | · | · | · | ·
Cc1cccc(C2=N/C(=C/c3ccc([N+](=O)[O-])cc3)C(=O)N2c2ccc(O)cc2)c1 | 15 | 0.97 | · | · | · | ·
SMILES | HCV NS3h FP | Cy5 interf NS3h | HCV NS3h conf | SSB FP counter | Cy5 SSB fluor CB | Cy5 interf conf
COC(=O)c1cc(-c2ccccc2)n(-c2ccccc2)n1 | 5 | 1.1 | · | · | · | ·
Cc1ccc(C)c(NC(=O)/C=C/c2ccc(Cl)cc2)c1 | 7 | 1.1 | · | · | · | ·
CC(=O)Oc1cccc(N2C(=O)c3ccc(C(=O)c4ccc5c(c4)C(=O)N(c4cccc(OC(C)=O)c4)C5=O)cc3C2=O)c1 | 41* | 0.99 | 2 | 11 | 0.98 | 0.91
Cc1ccc(CSCCNC(=O)CN(c2cccc([N+](=O)[O-])c2)S(=O)(=O)c2ccccc2)cc1 | 20 | 1.1 | · | · | · | ·
COc1cc(/C=C2/SC(=S)NC2=O)cc(Cl)c1OCc1ccc(Cl)cc1Cl | 48* | 1 | 12 | 55* | 0.94 | 0.85
COc1ccc(C2C(C(=O)OC(C)C)=C(C)N=c3s/c(=C/c4c[nH]c5ccccc45)c(=O)n32)cc1 (stereo not given) | -1 | 1.1 | · | · | · | ·
Nn1c(Nc2ccccc2)nc2ccccc21 | -1 | 1 | · | · | · | ·
CC(NC(=O)c1cccc2ccccc12)C(=O)O (stereo not given) | 3 | 1 | · | · | · | ·
CC(=O)CC(=O)Nc1ccc(Cl)cn1 | 5 | 1 | · | · | · | ·
CCCC(C(=O)O)N1C(=O)/C(=C\c2ccc(-c3ccc([N+](=O)[O-])cc3)o2)SC1=S (stereo not given) | 84* | 0.86 | 8 | 54* | 0.82 | 0.71*
CN1CCN(c2ccc(C(=O)c3ccccc3)cc2F)CC1 | 7 | 1 | · | · | · | ·
